# Values joined by “and” are separate entries in the source; they are usually repeats but may differ in a detail not shown here. Identical values can stand only once. Results filed as inconclusive are left out. Entries that show only a call come without a potency. Unmarked numbers belong to inactive results. Active and inactive are the calls of the source. Unless noted, the call rests on the fitted dose curve; in most records, active means well fitted curve in the direction sought with a large enough effect; inconclusive means small, poorly fitted or top-dose-only effect, or another doubt; inactive means no such curve, though single readings can be large; an effect the other way counts as inactive or inconclusive.
# Tests used:
# [1] = biological target: Estrogen receptor (Homo sapiens) (UniProt P03372); assay: qHTS assay for small molecule agonists of estrogen receptor alpha signaling (AID 588514; calls by dose curve; further: nearly all actives have a fitted effect of over 70% in size; further: potency means the concentration at half of the fitted maximal effect)
# Estrogen receptor (Homo sapiens), sequence (P03372 whole entry, looked up): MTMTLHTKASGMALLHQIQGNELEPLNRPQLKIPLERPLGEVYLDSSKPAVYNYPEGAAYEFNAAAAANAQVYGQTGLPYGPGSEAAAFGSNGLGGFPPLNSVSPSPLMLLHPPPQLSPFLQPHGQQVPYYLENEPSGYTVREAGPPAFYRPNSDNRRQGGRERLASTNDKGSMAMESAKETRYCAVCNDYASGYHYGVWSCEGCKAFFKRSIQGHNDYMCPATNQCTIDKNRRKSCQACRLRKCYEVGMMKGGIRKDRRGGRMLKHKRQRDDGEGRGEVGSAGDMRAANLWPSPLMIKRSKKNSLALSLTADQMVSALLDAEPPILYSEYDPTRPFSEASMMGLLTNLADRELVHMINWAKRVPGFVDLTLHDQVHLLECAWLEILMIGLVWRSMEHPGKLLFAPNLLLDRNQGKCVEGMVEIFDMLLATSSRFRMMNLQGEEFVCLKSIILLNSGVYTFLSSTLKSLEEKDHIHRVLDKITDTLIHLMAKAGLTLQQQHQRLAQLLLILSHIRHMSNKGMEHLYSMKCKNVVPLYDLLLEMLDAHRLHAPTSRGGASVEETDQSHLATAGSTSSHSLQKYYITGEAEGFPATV
# In short: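 Cells were plated at 5000/well, incubated 4 hrs at 37 C, dosed with compound titration series, incubated 18 hrs at 37 C, loaded with CCF4 dye for 2 hrs at RT, then fluorescence was read.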
# [2] = qHTS assay for environmental chemicals that activate the Aryl hydrocarbon Receptor (AhR) signaling pathway (AID 651777); settings: 1A2-DRE human hepatoma cells, luciferase, 24 h; activation: hits give high values; further: nearly all actives have a fitted effect of over 15% in size
# In short: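 Measured luciferase activity, read 30 min after One-Glo addition at room temperature, from human hepatoma cells bearing a dioxin response element–CYP1A2 promoter reporter and exposed to compound for 24 hr at 37 C.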
# [3] = NCATS anti-infectives library activity on HEK293 viability as a counter-qHTS vs the C. elegans viability qHTS (AID 1745854);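 further: HEK293 cells exposed to compounds for 24 hr before the viability read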; further: potency means the concentration at half of the fitted maximal effect
# In short: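 Compounds were acoustically plated (several concentrations, 1:5, final up to 41.7 uM), then 1500 HEK293 cells added per well and incubated 24 hr at 37C, 5% CO2. CellTiter-Glo was added and luminescence read after 10 min.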
# [4] = qHTS to identify inhibitors of the type 1 interferon - major histocompatibility complex class I in skeletal muscle: primary screen against the NCATS Mechanism Interrogation Plate v5.0 (MIPE) Libary (AID 1347411); further: nearly all actives have a fitted effect of over 65% in size; further: potency means the concentration at half of the fitted maximal effect
# In short: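 Luminescence from HiBiT-tagged endogenous HLA-B*08:01 served as the MHC class I read-out. CRISPR-engineered C25cl48 human myoblasts received 4.0 ng/ml IFN-beta plus compound for 24 hrs, with an 11-point, 1:3 series topping at 46 uM final.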
# [5] = P-glycoprotein substrates identified in KB-3-1 adenocarcinoma cell line, qHTS therapeutic library screen (AID 1346986); further: nearly all actives have a fitted effect of over 60% in size
# In short: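 Cells seeded 500/well in DMEM/10% FCS; compounds pinned in dose-response; 72 h incubation; CellTiter-Glo added, 5 min, luminescence. KB-8-5-11 run ±tariquidar to test reversal of P-gp resistance.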
# [6] = system: Zika virus NS2B-NS3 protease (linked construct); assay: Confirmatory screen NINDS AMC qHTS for Zika virus inhibitors (AID 1347152); further: nearly all actives have a fitted effect of over 70% in size; further: potency means the concentration at half of the fitted maximal effect
# In short: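 Linked NS2B-NS3 protease, 1 nM, in 10 mM Tris-HCl pH 8.0, 0.01% Tween 20; compounds preincubated 15 min at room temperature. Nle-KRR-AMC 10 microM (Km 18.3 µM); 15-min fluorescence change (340/450 nm) fitted to 4-parameter Hill.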
# [7] = Confirmatory screen NINDS Rhodamine qHTS for Zika virus inhibitors (AID 1347161); further: nearly all actives have a fitted effect of over 60% in size; further: potency means the concentration at half of the fitted maximal effect
# In short: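 Kinetic fluorescence (Ex 480 nm, Em 540 nm) over 15 min with 1.5 microM Rhodamine110 peptide and 25 nM linked protease.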
# [8] = Cell Viability - LYMP2-001 (AID 921); further: nearly all actives have a fitted effect of over 70% in size
# In short: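 Human lymphoblastoid LYMP2-001 cells, 2500 per well, in complete medium, treated 24 h at 37 C. Viability from cellular ATP by CellTiter-Glo luminescence; AC50 from Hill-equation fits of qHTS concentration-response.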
# [9] = biological target: Bile acid receptor (Homo sapiens) (UniProt Q96RI1); assay: qHTS assay for small molecule antagonists of farnesoid X receptor signaling (AID 588526; calls by dose curve)
# Bile acid receptor (Homo sapiens), sequence (Q96RI1 whole entry, looked up): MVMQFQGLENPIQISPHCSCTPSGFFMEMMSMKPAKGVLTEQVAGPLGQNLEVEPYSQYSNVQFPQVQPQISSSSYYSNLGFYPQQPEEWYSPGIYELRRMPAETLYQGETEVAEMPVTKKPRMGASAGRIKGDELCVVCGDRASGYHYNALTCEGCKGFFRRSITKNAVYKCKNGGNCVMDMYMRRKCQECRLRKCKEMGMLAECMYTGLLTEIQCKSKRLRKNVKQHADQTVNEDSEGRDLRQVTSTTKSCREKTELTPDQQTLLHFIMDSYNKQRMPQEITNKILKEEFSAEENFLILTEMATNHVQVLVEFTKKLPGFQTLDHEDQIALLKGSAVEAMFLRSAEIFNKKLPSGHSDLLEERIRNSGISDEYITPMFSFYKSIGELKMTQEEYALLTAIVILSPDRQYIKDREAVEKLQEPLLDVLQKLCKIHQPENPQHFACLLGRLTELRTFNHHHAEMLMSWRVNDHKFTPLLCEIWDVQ
# In short: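 Beta-lactamase reporter antagonist mode: HEK293T FXR-UAS-bla cells, titrated compound, CDCA stimulation, 16 h 37 C, CCF4 dye 2 h RT. Data normalized to CDCA 50 uM and DMSO; Hill-fit IC50.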
# [10] = biological target: Tumor necrosis factor (Homo sapiens) (UniProt P01375); assay: qHTS assay to identify small molecules that stimulate Tumor Necrosis Factor-alpha (TNF-alpha) secretion (AID 651757; active means well fitted curve in the direction sought with a large enough effect in the signal ratio; the % refers to the signal ratio)
# Tumor necrosis factor (Homo sapiens), sequence (P01375 whole entry, looked up): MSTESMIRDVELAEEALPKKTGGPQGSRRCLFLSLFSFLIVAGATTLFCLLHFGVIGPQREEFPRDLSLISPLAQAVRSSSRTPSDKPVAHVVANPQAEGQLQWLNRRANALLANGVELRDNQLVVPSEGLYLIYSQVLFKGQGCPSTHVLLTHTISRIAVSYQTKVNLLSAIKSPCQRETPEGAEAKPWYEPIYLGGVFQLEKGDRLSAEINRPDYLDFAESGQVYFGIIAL
# In short: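 Read-out is HTRF, a TR-FRET sandwich of cryptate- and XL665-labeled anti-TNF-alpha antibodies detecting cytokine secreted by THP-1 cells. Cells had been incubated with test compounds at 37 C for 17 hrs beforehand.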
# [11] = biological target: ATP-dependent 6-phosphofructokinase (Trypanosoma brucei brucei) (UniProt O15648); assay: qHTS Assay to Find Inhibitors of T. brucei phosphofructokinase: hit validation (AID 492961); further: potency means the concentration at half of the fitted maximal effect
# ATP-dependent 6-phosphofructokinase (Trypanosoma brucei brucei), sequence (O15648 whole entry, looked up): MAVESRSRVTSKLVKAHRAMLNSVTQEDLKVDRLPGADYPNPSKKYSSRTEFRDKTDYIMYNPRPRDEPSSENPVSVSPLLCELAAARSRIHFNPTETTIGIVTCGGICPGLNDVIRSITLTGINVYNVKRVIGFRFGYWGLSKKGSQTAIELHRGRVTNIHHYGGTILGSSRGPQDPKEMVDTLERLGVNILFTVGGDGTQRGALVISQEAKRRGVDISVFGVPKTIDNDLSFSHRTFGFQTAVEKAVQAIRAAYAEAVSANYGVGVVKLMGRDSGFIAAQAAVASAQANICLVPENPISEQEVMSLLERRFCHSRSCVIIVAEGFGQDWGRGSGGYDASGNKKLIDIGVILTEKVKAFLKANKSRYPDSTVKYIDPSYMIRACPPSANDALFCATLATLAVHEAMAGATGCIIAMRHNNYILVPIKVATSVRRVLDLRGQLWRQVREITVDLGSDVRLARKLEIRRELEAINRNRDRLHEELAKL
# In short: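 Measures ADP output of PFK (1.25 nM) at 0.1 mM ATP, 0.5 mM F6P, pH 8.0 TEA buffer with 5 mM MgCl2. No-enzyme wells define full inhibition; uninhibited enzyme wells define zero.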
# CP238 = assay: qHTS profiling for inhibitors of Plasmodium falciparum proliferation (AID 504749); further: nearly all actives have a fitted effect of over 60% in size; further: potency means the concentration at half of the fitted maximal effect; settings: P. falciparum in erythrocytes, SYBR Green DNA, 72 h; series mostly up to 28.7 µM
# In short: (§1)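 Infected RBCs, 0.3% parasitemia/2.5% Hct final; cpd 72 h, 37 C, 5% CO2; lysis buffer with saponin/triton/SYBR Green I, o/n RT dark; FI 485/535; norm. to artemisinin (0.29 uM) and DMSO.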
# CP247 = assay: as above; settings: P. falciparum in erythrocytes, SYBR Green DNA, 72 h; series mostly up to 28.7 µM
# In short: as §1
# CP286 = assay: as above; settings: P. falciparum in erythrocytes, SYBR Green DNA, 72 h; series mostly up to 28.7 µM
# In short: as §1
# DFO2036 = assay: as above; settings: P. falciparum in erythrocytes, SYBR Green DNA, 72 h; series mostly up to 28.7 µM
# In short: as §1
# GB4 = assay: as above; settings: P. falciparum in erythrocytes, SYBR Green DNA, 72 h; series mostly up to 28.7 µM
# In short: as §1
# HB3 = assay: as above; settings: P. falciparum in erythrocytes, SYBR Green DNA, 72 h; series mostly up to 28.7 µM
# In short: as §1
# TAB109 = assay: as above; settings: P. falciparum in erythrocytes, SYBR Green DNA, 72 h; series mostly up to 28.7 µM
# In short: as §1
# W2 = assay: as above; settings: P. falciparum in erythrocytes, SYBR Green DNA, 72 h; series mostly up to 28.7 µM
# In short: as §1
# [12] = biological target: Nucleoprotein (Lymphocytic choriomeningitis virus (strain Armstrong)) (UniProt P09992); assay: qHTS for Inhibitors of the Functional Ribonucleoprotein Complex (vRNP) of Lymphocytic Choriomeningitis Arenaviruses (LCMV): LCMV Primary Screen - GLuc reporter signal (AID 1347086; calls by dose curve; further: nearly all actives have a fitted effect of over 70% in size)
# Nucleoprotein (Lymphocytic choriomeningitis virus (strain Armstrong)), sequence (P09992 whole entry, looked up): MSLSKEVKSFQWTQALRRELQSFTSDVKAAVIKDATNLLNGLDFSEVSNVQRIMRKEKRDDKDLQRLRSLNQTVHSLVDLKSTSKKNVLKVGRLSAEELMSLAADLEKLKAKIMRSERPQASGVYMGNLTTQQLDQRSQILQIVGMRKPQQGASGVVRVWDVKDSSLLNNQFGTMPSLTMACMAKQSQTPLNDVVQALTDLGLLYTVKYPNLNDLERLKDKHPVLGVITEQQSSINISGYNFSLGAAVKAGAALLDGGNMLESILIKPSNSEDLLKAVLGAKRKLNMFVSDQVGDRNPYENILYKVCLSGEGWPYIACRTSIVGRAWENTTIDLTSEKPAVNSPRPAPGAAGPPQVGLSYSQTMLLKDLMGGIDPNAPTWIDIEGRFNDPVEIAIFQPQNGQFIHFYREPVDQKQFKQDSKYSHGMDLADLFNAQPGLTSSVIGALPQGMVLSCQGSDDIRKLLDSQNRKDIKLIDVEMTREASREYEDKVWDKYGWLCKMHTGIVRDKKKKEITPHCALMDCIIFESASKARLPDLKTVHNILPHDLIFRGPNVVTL
smiles,measurement,setting,value
C[C@@H]1Cc2c(Cl)cc(C(=O)N[C@@H](Cc3ccccc3)C(=O)O)c(O)c2C(=O)O1,Potency,[1],44.7 µM (active)
same,activation,[2],8.7%
Cc1sc2c(c1C)C(c1ccc(Cl)cc1)=N[C@@H](CC(=O)Nc1ccc(O)cc1)c1nnc(C)n1-2,Potency,[3],inactive
CC[C@H]1/C=C\C=C/C[C@@H](C)[C@H](O)[C@@](C)(O)C(=O)[C@@H](C)[C@H](O)[C@@H](C)C(=O)[C@@H](C)[C@H](O)[C@@H](C)/C=C\C(=O)O[C@@H]2[C@H](C)[C@H](CC1)O[C@]1(CC[C@H](C)[C@H](C[C@@H](C)O)O1)[C@H]2C,Potency,[4],20.8 µM (active)
same,Potency,[3],15.8 µM (active)
Cc1ncc(OC[C@@]2(c3cccc(F)c3)C[C@H]2C(=O)Nc2ccc(F)cn2)c(C)n1,Potency,[4],inactive
Cc1cccc(NC(=O)c2ccc(C(F)(F)F)cc2C(=O)O)n1,Potency,[5],inactive
C/C=C(\C)C(=O)O[C@@H]1[C@@H](C)[C@]2(O)C3C=C(C)C(=O)[C@@]3(O)CC(CO)=C[C@H]2C2C(C)(C)[C@@]21OC(=O)C(C)CC (stereo partly specified),Potency,[5],inactive
CC(C)=CCC[C@]1(C)C=Cc2c(O)c3c(c(CC=C(C)C)c2O1)O[C@]12C(=C[C@@H]4CC1C(C)(C)O[C@@]2(C/C=C(/C)C(=O)O)C4=O)C3=O,Potency,[6],9.87 µM (active)
same,Potency,[7],2.48 µM (active)
O=Cc1ccccc1,outcome,[8],inactive
same,Potency,[9],inactive
same,outcome,[10],inactive
Oc1cc[c]([Hg][Cl])cc1,Potency,[11],2.82 µM (active)
same,Potency,CP238,10 µM (active)
same,Potency,CP247,5.01 µM (active)
same,Potency,CP286,10 µM (active)
same,Potency,DFO2036,8.91 µM (active)
same,Potency,GB4,6.75 µM (active)
same,Potency,HB3,11.2 µM (active)
same,Potency,TAB109,7.08 µM (active)
same,Potency,W2,5.36 µM (active)
C[C@@H]1[C@@H]2Cc3ccc(O)cc3[C@@]1(C)CCN2CCc1ccccc1,Potency,[6],inactive
same,Potency,[7],inactive
COC(=O)c1ccccc1C(=O)OC,outcome,[8],inactive
same,Potency,[1],inactive
same,Potency,[9],inactive
same,outcome,[10],inactive
same,activation,[2],1.37% and 0.566%
C[N+](C)(C)CC(=O)[O-],Potency,[11],inactive
same,Potency,[12],inactive
same,Potency,CP238,inactive
same,Potency,CP247,inactive
same,Potency,CP286,inactive
same,Potency,DFO2036,inactive
same,Potency,GB4,inactive
same,Potency,HB3,inactive
same,Potency,TAB109,inactive
same,Potency,W2,inactive
Clc1ccc([C@@H]2C[C@H]3CC[C@@H]2N3)cn1,Potency,[12],inactive
COC(=O)[C@H]1[C@@H](OC(=O)c2ccccc2)C[C@@H]2CC[C@H]1N2C,Potency,[12],inactive
